Assay [1] can be described thus: ATG_TCF_b_cat_CIS: Attagene CIS-FACTORIAL HepG2 Assay for human T-Cell-Factor with beta-catenin (TCF/b-cat) (AID 2282965). The settings on record: HepG2 TCF/beta-catenin cis-reporter transcription, actives raise or lower the signal. The method in brief:
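Endogenous TCF/LEF activity read as reporter transcript level via RT-PCR and capillary electrophoresis fluorescence in transfected HepG2, 24 h exposure; gain or loss of signal fitted against DMSO controls.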

Assay [2] is described as follows: ATG_TAL_CIS: Attagene CIS-FACTORIAL HepG2 Assay for human TAL Basal Promoter (AID 2282966).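 Also: background control endpoint measuring basal TAL promoter reporter mRNA not a specific factor.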 The settings on record: HepG2 Attagene cis-factorial TAL promoter reporter; actives raise or lower the signal. In a few lines: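 Fluorescence of labelled reporter cDNA fragments, resolved by capillary electrophoresis, gave the readout. Human HepG2 liver cells carried transiently transfected cis-element reporter units and were treated for 24 hours; activity was fitted bidirectionally against DMSO.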

Assay [3] can be described thus: ATG_TGFb_CIS: Attagene CIS-FACTORIAL HepG2 Assay for human Transforming Growth Factor (TGF) (AID 2282967). The settings on record: HepG2 Attagene CIS TGFb reporter, mRNA transcription; actives raise or lower the signal. In a few lines: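 HepG2 cells transiently transfected with cis-promoter-driven multiplexed reporter units; 24 h compound exposure. Reporter mRNA measured by RT-PCR, 6-FAM labeling, HpaI digestion and capillary electrophoresis; bidirectional fit versus DMSO baseline.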

The nature of assay [4]: ATG_VDRE_CIS: Attagene CIS-FACTORIAL HepG2 Assay for human Vitamin D Receptor Element (VDRE) (AID 2282968). The settings on record: HepG2 VDRE cis-reporter transcription, actives raise or lower the signal. The method in brief: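 In transiently transfected HepG2 liver cells, gain or loss of reporter mRNA after 24 h exposure is scored relative to DMSO, using fluorescence detection by capillary electrophoresis of RT-PCR products.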

In assay [5] the target is Estrogen receptor (Homo sapiens) (UniProt P03372). Description: ATG_ERa_TRANS: Attagene TRANS-FACTORIAL HepG2 Assay for human Estrogen Receptor alpha (ERa) (AID 2282970; active = hit-call score of the fitted dose curve at least 0.9, where 1 is the maximum). Particulars: HepG2 Attagene TRANS ERa GAL4 reporter, mRNA. In a few lines:
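Human liver HepG2, transient transfection of multiple GAL4-UAS reporter units; TRANS format (exogenous NR-Gal4 chimera). 24 h dosing. Readout: reporter mRNA, RT-PCR, 6-FAM primer extension, HpaI digest, capillary electrophoresis. Positive direction vs DMSO.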

Assay [6] has as its target X-box-binding protein 1 (Homo sapiens) (UniProt P17861). The experiment in a line: ATG_Xbp1_CIS: Attagene CIS-FACTORIAL HepG2 Assay for human X-box Binding Protein 1 (XBP1) (AID 2282972). Particulars: HepG2 XBP1 cis-element reporter, Attagene multiplex; actives raise or lower the signal. The method in brief:
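HepG2 cells transiently transfected with cis-regulated multiple reporter transcription units; endogenous transcription factor activity measured 24 hours after chemical dosing. Reporter mRNA quantified by RT-PCR, 6-FAM primer extension, HpaI digestion and capillary electrophoresis; bidirectional fitting versus DMSO.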

Assay [7] can be described thus: ATG_M_19_TRANS: Attagene TRANS-FACTORIAL HepG2 Assay for M19 Transcription Factor (Internal Marker) (AID 2282974; active = hit-call score of the fitted dose curve at least 0.9, where 1 is the maximum). The settings on record: HepG2 Attagene TRANS-FACTORIAL M19 internal marker reporter. The method in brief: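 HepG2 transiently transfected with GAL4-UAS multiplex reporter constructs, exposed 24 h; reporter RNA quantified by RT-PCR, 6-FAM labeling, HpaI digestion and capillary electrophoresis; internal background marker fitted upward versus DMSO.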

Assay [8] can be described thus: ATG_GAL4_TRANS: Attagene TRANS-FACTORIAL HepG2 Assay for GAL4 (Internal Marker) (AID 2282976; active = hit-call score of the fitted dose curve at least 0.9, where 1 is the maximum). The settings on record: HepG2 Attagene TRANS GAL4 internal marker reporter. The method in brief:
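First, HepG2 cells were transfected with reporter units under GAL4-UAS control. Next, they were treated with chemical for 24 h. Finally, RNA was reverse-transcribed, PCR-amplified, FAM-labelled and resolved by capillary electrophoresis, with induction scored against DMSO.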

Inconclusive results are not listed. Calls of active or inactive are those of the source. The calls were made as follows, unless noted: active = hit-call score of the fitted dose curve at least 0.9, where 1 is the maximum; inactive = score below 0.9.

From PubChem BioAssay (EPA / NIEHS) come the findings set out here.

Chain of Estrogen receptor (Homo sapiens) (P03372 whole entry, looked up, the tested form may be a part): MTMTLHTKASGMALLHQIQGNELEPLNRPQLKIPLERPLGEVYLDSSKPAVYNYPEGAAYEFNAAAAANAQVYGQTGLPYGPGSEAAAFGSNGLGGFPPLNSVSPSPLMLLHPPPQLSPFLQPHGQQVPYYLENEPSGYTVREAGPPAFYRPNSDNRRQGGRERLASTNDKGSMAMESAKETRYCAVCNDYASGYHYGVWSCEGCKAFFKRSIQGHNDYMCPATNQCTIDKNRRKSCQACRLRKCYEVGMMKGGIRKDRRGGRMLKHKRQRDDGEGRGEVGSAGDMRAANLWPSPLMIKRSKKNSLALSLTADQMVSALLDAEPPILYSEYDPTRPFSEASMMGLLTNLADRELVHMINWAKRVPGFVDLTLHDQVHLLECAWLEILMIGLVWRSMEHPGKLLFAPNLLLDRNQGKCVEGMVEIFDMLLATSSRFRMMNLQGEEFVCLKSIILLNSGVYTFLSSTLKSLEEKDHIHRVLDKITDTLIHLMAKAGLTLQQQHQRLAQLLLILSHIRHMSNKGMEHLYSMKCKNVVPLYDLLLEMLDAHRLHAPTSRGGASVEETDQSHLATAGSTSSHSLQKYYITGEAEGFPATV
Chain of X-box-binding protein 1 (Homo sapiens) (P17861 whole entry, looked up): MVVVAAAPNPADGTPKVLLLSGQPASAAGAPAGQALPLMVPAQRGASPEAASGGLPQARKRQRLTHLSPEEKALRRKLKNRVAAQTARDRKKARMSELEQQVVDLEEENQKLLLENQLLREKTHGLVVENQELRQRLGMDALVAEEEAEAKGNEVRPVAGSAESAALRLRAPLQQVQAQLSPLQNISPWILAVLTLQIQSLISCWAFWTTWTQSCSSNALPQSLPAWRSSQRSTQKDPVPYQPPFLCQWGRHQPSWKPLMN

For `CCCCCCCCCCCC(C)=O`, the AC50 (as a rule, the midpoint of the concentration-response curve, whichever way the signal moves) in assay [1] was 161 µM (active); in assay [2] it was 178 µM (active); in assay [3], 166 µM (active); in assay [5] it was 11.6 µM (active). The call in assay [4], in assay [6], in assay [7] and in assay [8] was inactive.

As for `Nc1ccc(C(=O)OCCCOC(=O)c2ccc(N)cc2)cc1`, the call in assay [1], in assay [2], in assay [3], in assay [5], in assay [6] and in assay [7] was inactive. Further, the outcome in assay [8] was inactive. In addition, the AC50 in assay [4] was 48.8 µM (active).

As to `CCCC=C(C=O)CC`, the outcome in assay [1], in assay [2], in assay [3], in assay [4], in assay [5] and in assay [6] was inactive. In addition, in assay [7], the compound was classed as inactive.

As to `N#Cc1ccc(C(c2ccc(C#N)cc2)n2cncn2)cc1`, the call in assay [1], in assay [2], in assay [3], in assay [4], in assay [5] and in assay [6] was inactive. Also, the outcome in assay [7] was inactive.

In the case of `CCCCCCCCCCCC(=O)OCC`, the outcome in assay [1], in assay [2], in assay [3], in assay [4], in assay [5] and in assay [6] was inactive. The compound was called inactive in assay [7].

On to `C=CCNCC=C`, for which the call in assay [1], in assay [2], in assay [3], in assay [4], in assay [5] and in assay [6] was inactive. In addition, the outcome in assay [7] was inactive.

As for `CC=CC(=O)OCC(C)C`, the result in assay [1], in assay [2], in assay [3], in assay [4], in assay [5] and in assay [6] was inactive. Moreover, the call in assay [7] and in assay [8] was inactive.

On to `CC(=O)C(C)C`, for which the compound was called inactive in assay [1], in assay [2], in assay [3], in assay [4], in assay [5] and in assay [6]. Further, the result in assay [7] was inactive.

With `CC(C)c1ccc(O)c(C(C)C)c1`, the outcome in assay [1], in assay [2], in assay [3], in assay [4], in assay [6] and in assay [7] was inactive. Further, the AC50 in assay [5] was 33.4 µM (active).

In the case of `C=CC(C)(O)CC/C=C(\C)CC` (configuration not stated), the call in assay [1], in assay [2], in assay [3], in assay [4], in assay [6] and in assay [7] was inactive. In assay [5], the AC50 was 30.3 µM (active).

In the case of `CCCCC(=O)O`, the outcome in assay [1], in assay [2], in assay [3], in assay [4], in assay [5] and in assay [6] was inactive. Also, the outcome in assay [7] and in assay [8] was inactive.

As to `CCCCCCO`, the compound was called inactive in assay [1], in assay [2], in assay [3], in assay [4], in assay [5] and in assay [6].

`O=C(O)CCC(=O)O`: the compound was classed as inactive in assay [1], in assay [2], in assay [3], in assay [4], in assay [5] and in assay [6]. For the same compound, the call in assay [7] was inactive.

For the compound `CC(C)(C)NC(=O)[C@H]1CC[C@H]2[C@@H]3CC[C@H]4NC(=O)C=C[C@]4(C)[C@H]3CC[C@]12C`, the call in assay [1], in assay [2], in assay [3], in assay [4], in assay [5] and in assay [6] was inactive. Further, in assay [7], the outcome was inactive.

Consider `CN1CCN(C)CC1`, for which the compound was classed as inactive in assay [1], in assay [2], in assay [3], in assay [4], in assay [5] and in assay [6]. Besides, in assay [7], the compound was classed as inactive.

Turning to `CCCCNC(=S)NCCCC`, the compound was called inactive in assay [1], in assay [2], in assay [3], in assay [4], in assay [5] and in assay [6].

For `COCC(=O)O`, the result in assay [1], in assay [2], in assay [3], in assay [4], in assay [5] and in assay [6] was inactive. The compound was classed as inactive in assay [7].

In the case of `CCCC/C=C/C=C\C=O`, the AC50 in assay [1] is 100 µM (active); in assay [4] it was 6.51 µM (active). The compound was called inactive in assay [2], in assay [3], in assay [5] and in assay [7].

As for `O=C1CCCCCCCCCCCN1`, the compound was classed as inactive in assay [1], in assay [2], in assay [3], in assay [4], in assay [5] and in assay [6]. Moreover, in assay [8], the compound was called inactive.

With `CCCCCCCCCCCC(=O)N(C)CC(=O)O`, the result in assay [1], in assay [2], in assay [3], in assay [4], in assay [5] and in assay [6] was inactive. For the same compound, in assay [8], the call was inactive.

`CCCCNS(=O)(=O)c1ccccc1`: the compound was classed as inactive in assay [1], in assay [2], in assay [3], in assay [4], in assay [5] and in assay [7].

For `CCc1cccc(CC)c1`, the compound was called inactive in assay [1], in assay [2], in assay [3], in assay [4], in assay [5] and in assay [8].

Consider `CCCCCC[C@@H](O)C/C=C\CCCCCCCC(=O)OCC(O)CO` (some centres not stated), for which the compound was classed as inactive in assay [1], in assay [3], in assay [4], in assay [5], in assay [7] and in assay [8]. The AC50 in assay [2] is 164 µM (active).

Consider `CCCSSCCC`, for which the outcome in assay [1], in assay [2], in assay [3], in assay [4], in assay [5] and in assay [6] was inactive. In addition, the compound was called inactive in assay [8].

In the case of `CC(C=O)c1ccccc1` (configuration not stated), the compound was classed as inactive in assay [1], in assay [2], in assay [3], in assay [5], in assay [6] and in assay [8]. Moreover, in assay [4], the AC50 is 9.33 µM (active).

For `C1CNCCN1`, the outcome in assay [1], in assay [2], in assay [3], in assay [4], in assay [5] and in assay [6] was inactive. The result in assay [8] was inactive.

`C[N+](C)(C)CCCNS(=O)(=O)C(F)(F)C(F)(F)C(F)(F)C(F)(F)C(F)(F)C(F)(F)C(F)(F)C(F)(F)F`: the result in assay [1], in assay [2], in assay [4], in assay [5], in assay [7] and in assay [8] was inactive. For the same compound, the AC50 in assay [3] was 60.6 µM (active).

In the case of `CC(=O)OCc1ccccc1`, the result in assay [1], in assay [2], in assay [3], in assay [4], in assay [5] and in assay [6] was inactive. Also, the outcome in assay [7] and in assay [8] was inactive.

On to `CC(C)[N+](C)(CCOC(=O)C1c2ccccc2Oc2ccccc21)C(C)C`, for which the outcome in assay [1], in assay [2], in assay [3], in assay [4], in assay [5] and in assay [6] was inactive. For the same compound, the compound was called inactive in assay [7] and in assay [8].

Consider `Oc1ccc(-c2ccccc2)c(Cl)c1`, for which the result in assay [1], in assay [2], in assay [3] and in assay [7] was inactive. For the same compound, the results for the AC50 in assay [4] and in assay [5] were 33.4 µM (active) and 9.14 µM (active), respectively.

In the case of `CCCCCCCC(=O)OCC(COC(=O)CCCCCCC)OC(=O)CCCCCCC`, the compound was called inactive in assay [1], in assay [2], in assay [3], in assay [4], in assay [5] and in assay [7]. Further, in assay [8], the compound was classed as inactive.
